Assay outcomes: PubChem BioAssay, National Center for Advancing Translational Sciences (NCATS)
Six1-Eya2 inh = Six1/Eya2 interaction inhibition. AID 651725. actives 0.56% (n = 360,000). activity change, % (test concentration not listed). AlphaScreen GST-Six1/His-Eya2 binding, biochemical; active compounds read low. Q15475+O00167; in the data active = activity change below about -65%; inconclusive = mostly about -30% to -63%; also: % is scaled to controls: 0 for no effect and ±100 for the full control effect
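Compounds are tested against tagged Six1 and Eya2 proteins bridged by glutathione donor and nickel acceptor beads; after a one-hour incubation at 37 °C without light, AlphaScreen emission is recorded.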
CtBP-E1A blk = blocks the CtBP interaction with E1A | AlphaScreen GST-E1A/His-CtBP binding, 1536-well; active compounds read low | activity change, % (test concentration not listed) | actives 0.49% (n = 340,000) | AID 651724; in the data active = activity change below about -65%; inconclusive = mostly about -30% to -63%; also: % is scaled to controls: 0 for no effect and ±100 for the full control effect
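AlphaScreen with 125 nM GST-E1A and 125 nM His-CtBP (5X stocks) in Tris pH 8.0, 300 mM NaCl, BSA, Tween 20, TCEP. Compounds preincubated 2 h at 37 deg C, then glutathione donor/nickel acceptor beads added for 1 h at 37 deg C in dark.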
BAZ2B block = BAZ2B (human) inhibition; Q9UIF8; AlphaScreen BAZ2B-H3K14Ac peptide displacement; Potency, µM (top dose mostly 114 µM), without a hit: top-dose activity change, negative = inhibition, actives largely listed as inhibitors; actives 4.4% (n = 360,000); AID 504333; also: potency is read from the fitted curve at half-maximal effect; % is scaled to controls: 0 for no effect and ±100 for the full control effect; nearly all actives have a fitted effect of over 60% in size
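Protein-peptide AlphaScreen: BAZ2B 50 nM, b-H3K14Ac 50 nM, 1x PBS pH 7.4 + 0.01% Tween-20. Preincubation 30 min RT; cpd 30 min RT (top 110 uM); beads 20 min RT, light-protected.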
G9a block = blocks human histone lysine methyltransferase G9a. G9a H3K9 monomethylation, AlphaScreen, 2 h. Q96KQ7. Potency, µM (titrated, usually from 102 µM), inactives show at the highest dose activity, negative = inhibition, actives largely listed as inhibitors. actives 8.8% (n = 350,000). AID 504332; also: potency is read from the fitted curve at half-maximal effect; % is scaled to controls: 0 for no effect and ±100 for the full control effect; nearly all actives have a fitted effect of over 75% in size
Target sequence (Q96KQ7 913-1193 limits assumed): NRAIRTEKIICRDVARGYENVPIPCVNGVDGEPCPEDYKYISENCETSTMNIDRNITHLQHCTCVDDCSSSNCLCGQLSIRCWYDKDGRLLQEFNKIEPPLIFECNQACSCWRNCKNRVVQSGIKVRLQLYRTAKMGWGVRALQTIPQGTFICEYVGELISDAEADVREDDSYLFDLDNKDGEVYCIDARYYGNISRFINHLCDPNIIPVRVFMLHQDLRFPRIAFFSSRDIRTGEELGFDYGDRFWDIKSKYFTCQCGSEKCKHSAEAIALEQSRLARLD
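Methyltransferase reactions run at room temperature for 2 h (20 nM enzyme, 500 nM biotin-H3K9 peptide, 20 uM SAM) after a 15 min compound preincubation; product detected by AlphaScreen beads and anti-H3K9me1 antibody.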
JMJD2A Tudor = blocks the human JMJD2A Tudor domain. O75164. AlphaScreen JMJD2A-Tudor / H3K4me3 peptide binding. Potency, µM (series often up to 114 µM), for inactives: top-dose activity change, negative = inhibition, usual class: inhibitors. actives 4.4% (n = 390,000). AID 504339; also: potency is read from the fitted curve at half-maximal effect; % is scaled to controls: 0 for no effect and ±100 for the full control effect; nearly all actives have a fitted effect of over 50% in size
HP1b binding inh = HP1-beta chromodomain-methylated histone interaction inhibition; Potency, µM (titrated, usually from 114 µM), without a hit: at the highest dose activity change, negative = inhibition, hits mostly inhibitors; actives 0.56% (n = 390,000); P83916; AlphaScreen HP1-beta / biotin-H3K9me3 peptide binding; also: potency is read from the fitted curve at half-maximal effect; nearly all actives have a fitted effect of over 70% in size
Target sequence (P83916 whole entry, looked up): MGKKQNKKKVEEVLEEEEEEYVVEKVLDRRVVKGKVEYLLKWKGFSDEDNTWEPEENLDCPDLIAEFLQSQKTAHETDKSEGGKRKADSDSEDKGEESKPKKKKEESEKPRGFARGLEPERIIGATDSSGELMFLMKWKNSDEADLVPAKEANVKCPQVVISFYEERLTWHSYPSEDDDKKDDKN
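HP1-beta protein (50 nM final) preincubated 30 min at room temperature with biotinylated H3(1-18)K9me3 peptide (50 nM) in PBS pH 7.4, 0.01% Tween-20, then compound added for 30 min. AlphaScreen streptavidin donor/nickel chelate acceptor beads (10 ug/mL final), 30 min dark, luminescence read.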
* = called active by the depositor; ? = inconclusive; . = no result given; ! = not active in a repeat; [ ] = another dose, or the depositor's remark. Shown are actives, neighbours in structure and some others; about 10% of the full set was active somewhere. Unless noted, calls follow the shape of the dose curve; as a rule, active = well fitted inhibition curve with a large enough effect; inconclusive = small, poorly fitted or top-dose-only effect; inactive = no such curve, though single readings can be large or run the other way.

SMILES | Six1-Eya2 inh | CtBP-E1A blk | BAZ2B block | G9a block | JMJD2A Tudor | HP1b binding inh
Cc1ccc(C(=O)N/C(=C\c2ccco2)C(=O)NCCCn2ccnc2)cc1C | -80.6* | 6.7 | 7.94µM* | -39.9%[59 µM] | 17.8µM* | 25.1%
O=C(CNC(=O)[C@@H]1Cc2ccccc2CN1)NCc1ccco1 | -3.0 | . | -12.0%[57.1 µM] | 70.8µM* | -17.1% | 47.9%
O=C(O)COc1ccccc1/C=N/NC(=O)c1cc(-c2ccc(F)cc2)nc2ccccc12 | -71.6* | ? | -11.6% | 3.4% | ? | -9.0%
CCOC(=O)c1ccc(-n2c(CN3CCC(O)CC3)nc3ccc([N+](=O)[O-])cc3c2=O)cc1 | -4.9 | -0.9 | ? | 12.6µM* | -19.3% | 8.9%
CCN1C(=NCCc2c[nH]c3ccccc23)N[C@@H](c2ccccc2)[C@H](C(=O)OC)[C@H]1C | -2.3 | -11.7 | ? | 79.4µM* | ? | 1.5%
CC(=O)C(=Nc1ccc(Cl)cc1Cl)NNc1cccc(Cl)c1 | ? | ? | 14.1µM* | ? | 56.2µM* | ?
Fc1cccc(NC(=S)NNc2c3ccccc3nc3ccccc23)c1 | ? | -2.9 | 7.08µM* | 15.8µM* | ? | ?
CN(CCOc1ccccc1)CC(=O)Nc1ccc(Cl)cc1[N+](=O)[O-] | ? | ? | 12.6µM* | 3.55µM* | 0.794µM* | 25.1µM*
Cc1cccc(C(=O)N2CCC(=O)N([C@H](COCc3cccc(Cl)c3)Cc3ccccc3)CC2)c1 | -7.2 | 1.8 | . | 4.2%[59 µM] | . | .
COc1ccc(-c2cn3nc4c(nc3n2)CCCC4)cc1 | -20.6 | -16.6 | 6.7% | 79.4µM* | 18.5% | 78.3%
NS(=O)(=O)c1ccc(NC(=O)C2Cc3ccccc3CN2C(=O)c2ccco2)cc1 (configuration not stated) | -10.9 | -1.7 | 50.1µM* | 50.1µM* | 39.8µM* | ?
Cc1cc(C)nc(SCC(=O)N/N=C/c2cccc([N+](=O)[O-])c2)n1 | -2.3 | 5.5 | 5.5% | -23.3% | 39.8µM* | -23.6%
CCOC(=O)N1CCN(CC(O)COCC2=CCC3CC2C3(C)C)CC1 (configuration not stated) | 26.4 | 8.8 | 50.1µM* | . | 3.55µM* | ?
O=S1(=O)N=C(Nc2cccc(C(F)(F)F)c2)c2ccccc21 | . | . | -0.1% | 0.0%[59 µM] | 11.7% | 23.7%
CCOC(=O)c1c(NC(=O)CSc2nnc(-c3ccco3)o2)sc(C(C)=O)c1C | -8.7 | -1.3 | -29.3% | 11.9%[59 µM] | -19.7% | 34.9%
CN(CC(=O)N1CCN(Cc2ccccc2)CC1)S(=O)(=O)c1ccc(F)cc1 | 2.6 | 4.9 | 5.6% | . | -13.0% | 18.9%
COC(=O)C1Cc2c([nH]c3ccccc23)C(C(C)C)N1 (configuration not stated) | -4.9 | 1.0 | -13.3% | 44.7µM* | -2.0% | 19.8%
COc1ccc(N=C2C(=O)Nc3ccccc32)cc1 | 0.9 | -5.6 | 5.8% | ? | -23.9% | -2.0%
Cc1cc(C)nc(-n2nc(C)c3c(=O)[nH]c(C(F)(F)F)nc32)n1 | -8.1 | -0.3 | -4.5% | -41.5%[59 µM] | 79.4µM* | 10.3%
CC1CC(C)CN(C(=O)c2cccc3c2-c2ccccc2C3=O)C1 (configuration not stated) | -0.8 | . | -21.7% | ? | -19.3% | 22.4%
CCc1ccc(NC(=O)Cn2nnc(C(=O)Nc3ccc(F)cc3)c2N)cc1 | . | . | 10.5%[57.1 µM] | 3.1%[59 µM] | -2.9% | 42.7%
CNC(=S)N(CCc1c(C)[nH]c2ccc(C)cc12)Cc1cccnc1 | -16.0 | 0.3 | ? | 79.4µM* | -27.6% | 9.1%
Cc1cc[n+](CC(=O)c2ccc(NC(=O)c3ccccc3)cc2)c2ccccc12 | -7.3 | -4.4 | ? | 39.8µM* | ? | 13.1%
CCn1ccnc1[C@@H]1C[C@H]2CN(Cc3cccc(Cl)c3)C(=O)[C@]23CCCN13 | -2.1 | -0.6 | -2.8% | 15.2% | -3.7% | 22.0%
Cc1cccc(C)c1NC(=O)Cn1nnc(C(=O)NCc2ccc(F)cc2)c1N | . | . | 6.6%[57.1 µM] | -5.0%[59 µM] | -4.9% | 26.9%
SMILES | Six1-Eya2 inh | CtBP-E1A blk | BAZ2B block | G9a block | JMJD2A Tudor | HP1b binding inh
Cc1cc(C)c(OCCCNC2CCCC2)c(Br)c1 | 6.7 | -10.5 | ? | . | 79.4µM* | 6.5%
O=C(Nc1nc(-c2ccco2)c(-c2ccco2)s1)C1CC(=O)N(c2ccc3c(c2)OCCO3)C1 (configuration not stated) | ? | -7.4 | 11.2µM* | ? | 25.1µM* | -86.9%
COc1cccc(C2Nc3ccccc3-c3nnc(SCc4ccccc4)nc3O2)c1OC (configuration not stated) | . | . | -26.3% | 9.5%[59 µM] | ? | 1.6%
NC(=O)C1CCN(C(=O)/C=C/c2ccco2)CC1 | 5.8 | 0.0 | 7.6% | 8.91µM* | -16.1% | 6.2%
Cc1ccc(Cl)cc1-n1c(=O)cc(N2CCN(c3ccc(F)cc3)CC2)[nH]c1=O | . | . | -0.3% | 1.5%[59 µM] | -14.5% | -0.7%[57 µM]
CCCCn1c(N)c(N(CC(C)C)C(=O)C2CCC2)c(=O)[nH]c1=O | 0.4 | 8.3 | -2.4% | 14.7%[12.7 µM] | 12.1% | 30.6%
CCCCn1c(-c2cc(Cl)ccc2OC)n[nH]c1=S | -0.9 | -1.7 | -4.8% | 2µM* | 12.6µM* | -15.1%
COCCN(CCOC)S(=O)(=O)c1ccc(C(=O)Nc2nnc(C)o2)cc1 | -24.6 | -17.0 | 14.1µM* | 7.08µM* | 28.2µM* | 3.8%
O=C1OC(c2ccccc2)Cc2cc(C(=O)N3CCN(c4ccc(F)cc4)CC3)ccc21 (configuration not stated) | -11.1 | -2.2 | -33.2% | 50.1µM* | -26.0% | -0.2%
NC(=S)N/N=C/c1ccccc1O | -87.5* | -68.1* | 35.5µM* | 6.5% | 89.1µM* | 38.7%
COc1ccc(-n2cc(-c3ccccc3)c3c(N4CCN(CCO)CC4)ncnc32)cc1 | 0.6 | 8.7 | ? | 50.1µM* | ? | -8.7%
CC(=O)c1cccc(S(=O)(=O)N2CCN(c3nc(-c4cccs4)nc4ccccc34)CC2)c1 | . | . | . | . | -19.9% | 19.1%
CC(=O)c1ccc(N2C(=NC(=O)C3CCCO3)SC3CS(=O)(=O)CC32)cc1 (configuration not stated) | 6.5 | 2.7 | -2.4% | -1.9% | -6.8% | 45.8%
CCOC(=O)c1ccc(NC(=O)Cn2nnc(-c3ccc(C(F)(F)F)cc3)n2)cc1 | . | . | -15.8% | 0.1%[59 µM] | -1.5% | 10.5%
COc1ccc(-c2cc(C(=O)OC(C)C(=O)Nc3c(C)n(C)n(-c4ccccc4)c3=O)c3ccccc3n2)cc1 (configuration not stated) | -4.2 | 6.5 | -2.1% | 22.3%[59 µM] | -8.4% | -5.2%
O=C(Nc1nc(-c2ccco2)c(-c2ccco2)s1)C1CCC1 | -27.2 | -13.9 | 31.6µM* | ? | 39.8µM* | 50.1µM*
N[C@@H](Cc1cnc[nH]1)C(=O)O | . | . | . | 5.97µM*! | . | .
CCc1ccc(C(=O)c2cn(CC(=O)Nc3ccc(OC)cc3)c3cc4c(cc3c2=O)OCCO4)cc1 | . | . | 1.3% | 0.7%[59 µM] | -11.9% | 21.7%
